Assay outcomes (PubChem)
Only some compounds are listed: those with a hit (about 27% of all), similar ones and a draw of the others.
CYP2C19 inhib – blockers of cytochrome P450 2C19 activity – biochemical, luminescence, ADME assay, primary screen; inhibition, % at 5 µM; AID 778, 2007; 21% of 96,000 active; CYP2C19 Supersomes, luciferin-H EGE luminescence, 30 min;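 active = CYP2C19 inhibition above a set limit at 5 µM in the primary screen, cut at about 50% in these data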;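 note: plate controls were negative control wells for no effect and 2.5 mM tranylcypromine positive control for full effect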
Cav3 T inh – Cav3.2 calcium influx blockers – cell-based, Fluo-4 calcium fluorescence, FDSS, MLSMR library, primary screen; 4% of 100,000 active; Cav3.2-expressing cells; hits give low values; B-score at 10 µM;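 active = single-dose well whose peak fluorescence ratio is a statistical outlier from its plate by either plate-standardised score or position-corrected B-score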
CYP2C19 act – human CYP2C19 activators, primary screen, biochemical, luminescence | 96,000 tested, under 10 active | Cytochrome P450 2C19 (Homo sapiens), P33261 | recombinant CYP2C19, luciferin-H EGE luminescence; hits give high values; 0 = fully inhibited enzyme, 1 = untreated enzyme | activation factor at 5 µM;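 active = activation factor of at least 2 at 5 µM in the primary screen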;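 note: 0 = wells with 2.5 mM tranylcypromine and 1 = vehicle-only wells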
CYP2C9 activ – human CYP2C9 activators, primary screen, biochemical, luminescence. 1.4% of 96,000 active. activation factor at 5 µM. Cytochrome P450 2C9 (Homo sapiens), P11712. recombinant CYP2C9, luciferin-H conversion; hits give high values; factor 1 = untreated enzyme, 0 = blocked. AID 1024, 2008;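 active = activation factor of 2 or more for CYP2C9 at a 5 µM dose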;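 note: 0 = sulfaphenazole-blocked wells and 1 = vehicle-only wells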
Target sequence (P11712 whole entry, looked up): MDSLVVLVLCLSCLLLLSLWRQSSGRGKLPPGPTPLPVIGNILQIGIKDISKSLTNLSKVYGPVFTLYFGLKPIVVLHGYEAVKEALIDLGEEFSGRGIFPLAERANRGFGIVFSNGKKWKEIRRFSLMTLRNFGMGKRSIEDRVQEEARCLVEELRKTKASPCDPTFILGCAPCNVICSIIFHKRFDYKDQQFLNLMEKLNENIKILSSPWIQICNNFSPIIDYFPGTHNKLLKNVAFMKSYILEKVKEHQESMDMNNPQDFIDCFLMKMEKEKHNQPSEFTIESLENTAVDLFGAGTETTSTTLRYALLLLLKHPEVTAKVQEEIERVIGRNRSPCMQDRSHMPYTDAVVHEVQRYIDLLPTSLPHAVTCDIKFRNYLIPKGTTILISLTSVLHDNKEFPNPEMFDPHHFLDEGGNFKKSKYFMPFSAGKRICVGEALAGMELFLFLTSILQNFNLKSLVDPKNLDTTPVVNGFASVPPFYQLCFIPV
CYP2C9 inhib – blockers of cytochrome P450 2C9 activity – biochemical, luminescence, ADME assay, primary screen | 20% of 96,000 active | inhibition, % at 5 µM | AID 777, 2007 | P11712 | CYP2C9 Supersomes, luciferin-H conversion;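 active = blocking of liver enzyme CYP2C9 beyond about 50% at 5 µM, limit read from the data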
An asterisk follows results filed as active; . = no result shown.

SMILES	CYP2C19 inhib	Cav3 T inh	CYP2C19 act	CYP2C9 activ	CYP2C9 inhib
Cc1ccccc1-n1c(C)nnc1SCC(=O)NCC1CCCO1 (stereo not drawn)	10	0.11	0.9	1.6	-55
CCCCCC/C=C/c1ccc(OC)c([C@H]2[C@H]3C=CC[C@@H](C)[C@@H]3C(=O)N2Cc2ccccc2)c1	.	-0.49	.	.	.
CCOCCCNC(=O)c1ccc(N(C)S(=O)(=O)c2ccc(OC)cc2)cc1	19	0.022	0.8	0.2	78*
Cc1cc(NS(=O)(=O)c2ccc(NC(=S)NC(=O)c3ccc(Cl)cc3Cl)cc2)no1	0	0.65	1	0.7	25
Cc1cccc(NS(=O)(=O)c2ccc(C)c(C(=O)OCC(=O)Nc3cc(C)on3)c2)c1	89*	-4.1	0.1	0.1	94*
CC(C)CC(=O)N1CCN(Cc2ccc3c(c2)OCO3)CC1	17	0.036	0.8	1	-1
COc1ccc(-n2nnnc2SCC#CCO)cc1	90*	-0.91	0.1	0.6	45
O=C(CSc1nnc(-c2cccc(S(=O)(=O)N3CCCCC3)c2)o1)NCCC1=CCCCC1	13	0.86	0.9	0.6	36
O=C(Nc1ccc2c(c1)OCO2)N1CCOCC1	9	-0.0021	0.9	1	-3
COc1ccccc1S(=O)(=O)Cc1ccc(C(=O)NCc2ccc3c(c2)OCO3)o1	61*	1.4	0.4	0.3	75*
CCN1CCN(CC(=O)c2c[nH]c3ccc(C)cc23)CC1	-19	0.98	1.2	0.5	51*
Cc1cc(C)c(C)c(OCC(=O)N2CCOCC2)c1	67*	1.2	0.3	1.8	-80
CCc1cc2c(NCCO)ncnc2s1	-13	-0.079	1.1	1.1	-5
O=C(CCSc1ccccc1)Nc1ccc(S(=O)(=O)N2CCOCC2)cc1	55*	-0.73	0.4	0.2	85*
Cc1ccc(C(=O)OCc2ccc3c(c2)OCO3)cc1S(=O)(=O)N1CCCCC1	79*	-4.1*	0.2	0	95*
CC(=O)Nc1cc2c(cc1NC(=O)Cn1nc(-c3ccc4c(c3)OCCO4)ccc1=O)OCCO2	55*	-0.046	0.4	0.6	39
O=C(Nc1ccc2oc(-c3ccc4ccccc4c3)nc2c1)c1ccc2c(c1)OCCO2	1	0.041	1	0.9	7
Cc1ccccc1-c1nnc(-c2ccc(Cl)cc2)o1	15	0.22	0.9	0.9	9
COCCCn1c(C2CCCCC2)nc2oc3cc(OC)ccc3c(=O)c2c1=O	52*	2.3	0.5	0.3	70*
COc1ccc(OC)c(-n2nnnc2SCC(=O)Nc2ccc3c(c2)OCCO3)c1	33	-0.45	0.7	0.6	42
O=C(Oc1ccc2ccccc2c1)c1ccccc1	-3	-0.22	1	0.9	14
Cc1ccc(S(=O)(=O)CNC(=S)c2cccc(C)c2)cc1	94*	0.065	0.1	1.9	-90
O=c1oc2ccccc2c2c1ncn2C1CCCCC1	16	-3.6	0.8	0.8	16
CC(C)(C)OC(=O)NCCc1nnc(SCc2ccc(Cl)cc2Cl)o1	60*	-5.2*	0.4	0.2	75*
C/C(=N\N1CCN(C2c3ccccc3-c3ccccc32)CC1)c1cccnc1	66*	-0.27	0.3	0.3	73*
SMILES	CYP2C19 inhib	Cav3 T inh	CYP2C19 act	CYP2C9 activ	CYP2C9 inhib
CCOc1ccc(OCC(=O)N2CCOCC2)cc1	30	0.12	0.7	1.1	-11
O=C(CSc1nc2ccccc2o1)NCC(=O)c1ccccc1	61*	2	0.4	1.1	-11
Cc1ccc(-c2cc(C(F)F)n3ncc(C(=O)N4CCN(c5ccccn5)CC4)c3n2)cc1	46	-5.3*	0.5	0.4	57*
Cn1nnnc1SCc1nnc(-c2ccc(Cl)cc2)o1	78*	-1.9	0.2	0.9	14
COC(=O)c1ccc(NC2(C#N)C(=O)Nc3ccccc32)cc1 (stereo not drawn)	52*	-1	0.5	0.3	71*
O=C(Nc1ccccc1-c1nnc(SCc2ccc(Cl)cc2)o1)c1ccccc1	-3	-4.2*	1	0.3	70*
COCCOC(=O)c1[nH]c2c(c1C)C(=O)CC(c1ccc(F)cc1)C2 (stereo not drawn)	83*	-0.18	0.2	0	98*
COc1ccc(-n2nnnc2SCC(=O)c2cccc(OC)c2)cc1	27	1.5	0.7	0.7	27
COc1ccc(-c2nc(CCNC(=O)c3ccco3)cs2)cc1OC	33	0.45	0.7	0.5	54*
Cc1ccc(-c2cc(C(=O)N3CCN(C(=O)c4ccco4)CC3)no2)cc1	78*	-0.53	0.2	0.5	54*
O=C(Nc1nnc(C23CC4CC(CC(C4)C2)C3)s1)c1ccco1	10	1.3	0.9	1	-2
CCOc1ccc(N/N=C(/C#N)C(N)=O)cc1	2	-0.36	1	1	0
Cc1cc(C)n2cc(CSc3nnc(N)s3)nc2n1	-6	-0.15	1.1	1.1	-6
CC(C)(C)NC(=O)C(=O)NNC(=O)C12CC3CC(CC(C3)C1)C2	-8	.	1.1	0.9	12
COc1ccc(NC2CC(=O)N(c3ccccc3)C2=O)cc1 (stereo not drawn)	55*	-0.84	0.5	1	-3
CC(=O)NCCc1nc(-c2ccc(Cl)cc2)no1	.	0.55	.	.	.
Cc1ccc(C(=O)Cn2cnc3ccccc3c2=O)cc1C	24	0.27	0.8	0.8	18
Cc1ccc2c(c1)N(CC(=O)OC(CC(C)C)C(=O)NC1CCCC1)C(=O)CO2 (stereo not drawn)	69*	-2.7	0.3	0.4	63*
CCOC(=O)c1cnc(-c2ccccc2)[nH]c1=O	11	0.34	0.9	0.5	55*
CC(C)=C1C(=O)NN(c2ccc(F)c(Cl)c2)C1=O	-4	0.074	1	1	-2
CCN1C(=O)N/C(=C/c2ccc(Sc3ccc(C)cc3)o2)C1=O	-13	-1.1	1.1	1.1	-6
Cc1cc(C)n2c(SCc3c(C)noc3C)nnc2n1	.	-0.028	.	.	.
CC1=CC(C)(C)Nc2ccc(C)cc21	9	1	0.9	1.2	-21
CC(C)=CCSc1nnc([C@@H](NC(=O)OC(C)(C)C)C(C)C)o1	55*	-2.9*	0.4	0.6	44
Cc1cc(=O)n2[nH]c(SCc3ccccc3)nc2n1	2	0.27	1	0.8	22
